Measured values taken from PubChem BioAssay.
A number with no mark means an inactive call. Active and inactive are the calls of the source. Rule as the data show it, unless noted: active = inhibition above about 42%; inactive = the rest.

What was measured:
[1] = target: Nuclear receptor coactivator 3 (Homo sapiens) (UniProt Q9Y6Q9); assay: NCOA3 GAL4-fusion reporter inhibition – cell-based, luminescence, quadruplicate, confirmation (AID 588792;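 active = mean inhibition over 43.08%, the solvent-only control mean plus 3 SD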;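 also: 0% = DMSO treated cells and 100% = gossypol at 36 µM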); settings: HEK293 GAL4-SRC3 luciferase reporter, at 3.6 µM, stronger effect = higher value
[2] = system: transactivating tegument protein VP16 (Human herpesvirus 1), Gal4-VP16 luciferase reporter; assay: repression of VP16-driven luciferase reporter – cell-based, luminescence, high throughput, counter-screen for SRC3 inhibitor project (AID 588794; in the data active = inhibition above about 30%); settings: mammalian cells, at 3.6 µM, stronger effect = higher value
[3] = target: Nuclear receptor coactivator 1 (Homo sapiens) (UniProt Q15788); assay: NCOA1 GAL4-fusion reporter inhibition – cell-based, luminescence, quadruplicate, confirmation (AID 588820;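 active = mean inhibition above 46.68%, the untreated control wells mean plus 3 SD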;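 also: 0% = DMSO wells and 100% = gossypol 36 µM treated wells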); settings: HEK293 GAL4-SRC1 luciferase reporter, at 3.6 µM, stronger effect = higher value
[4] = repression of VP16-driven luciferase reporter – cell-based, luminescence, high throughput, counter-screen for SRC1 inhibitor project (AID 588824; in the data active = inhibition above about 25%); settings: cell-based VP16 transactivation luciferase luminescence; at 3.6 µM; stronger effect = higher value
[5] = StAR promoter reporter inhibitors, counter-screen for LRH-1 inverse agonist project, cell-based, luminescence, high throughput (AID 651611; in the data active = inhibition above about 28%); settings: StAR promoter luciferase reporter counterscreen, at 3.6 µM, stronger effect = higher value
[6] = target: Nuclear receptor subfamily 5 group A member 2 (Homo sapiens) (UniProt O00482); assay: NR5A2 activity suppression in reporter cells – cell-based, luminescence, confirmation (AID 651613); settings: cell-based LRH-1 luciferase reporter, inverse agonism; at 3.6 µM; stronger effect = higher value;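 also: HEK293T cells co-transfected with LRH-1 and StAR promoter luciferase reporter; 0% = vehicle wells and 100% = parental cells lacking receptor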
[7] = target: Steroidogenic factor 1 (Homo sapiens) (UniProt Q13285); assay: inverse agonism at SF1 nuclear receptor – cell-based, luminescence, high throughput, counter-screen for LRH-1 inverse agonist project (AID 651614; in the data active = inhibition above about 44%;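 also: cells cotransfected with StAR promoter reporter and SF1 expression vector; 0% = vehicle on cells with receptor and 100% = vehicle on cells lacking receptor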); settings: cell-based SF1 luciferase reporter, at 3.6 µM, stronger effect = higher value
[8] = compounds suppressing VP16-driven luciferase signal – cell-based, luminescence, high throughput, counter-screen for LRH-1 inverse agonist project (AID 651615; in the data active = inhibition above about 33%); settings: Gal4-VP16 luciferase reporter cells, at 3.6 µM, stronger effect = higher value

Sequence of Nuclear receptor coactivator 3 (Homo sapiens) (Q9Y6Q9 whole entry, looked up, the tested form may be a part): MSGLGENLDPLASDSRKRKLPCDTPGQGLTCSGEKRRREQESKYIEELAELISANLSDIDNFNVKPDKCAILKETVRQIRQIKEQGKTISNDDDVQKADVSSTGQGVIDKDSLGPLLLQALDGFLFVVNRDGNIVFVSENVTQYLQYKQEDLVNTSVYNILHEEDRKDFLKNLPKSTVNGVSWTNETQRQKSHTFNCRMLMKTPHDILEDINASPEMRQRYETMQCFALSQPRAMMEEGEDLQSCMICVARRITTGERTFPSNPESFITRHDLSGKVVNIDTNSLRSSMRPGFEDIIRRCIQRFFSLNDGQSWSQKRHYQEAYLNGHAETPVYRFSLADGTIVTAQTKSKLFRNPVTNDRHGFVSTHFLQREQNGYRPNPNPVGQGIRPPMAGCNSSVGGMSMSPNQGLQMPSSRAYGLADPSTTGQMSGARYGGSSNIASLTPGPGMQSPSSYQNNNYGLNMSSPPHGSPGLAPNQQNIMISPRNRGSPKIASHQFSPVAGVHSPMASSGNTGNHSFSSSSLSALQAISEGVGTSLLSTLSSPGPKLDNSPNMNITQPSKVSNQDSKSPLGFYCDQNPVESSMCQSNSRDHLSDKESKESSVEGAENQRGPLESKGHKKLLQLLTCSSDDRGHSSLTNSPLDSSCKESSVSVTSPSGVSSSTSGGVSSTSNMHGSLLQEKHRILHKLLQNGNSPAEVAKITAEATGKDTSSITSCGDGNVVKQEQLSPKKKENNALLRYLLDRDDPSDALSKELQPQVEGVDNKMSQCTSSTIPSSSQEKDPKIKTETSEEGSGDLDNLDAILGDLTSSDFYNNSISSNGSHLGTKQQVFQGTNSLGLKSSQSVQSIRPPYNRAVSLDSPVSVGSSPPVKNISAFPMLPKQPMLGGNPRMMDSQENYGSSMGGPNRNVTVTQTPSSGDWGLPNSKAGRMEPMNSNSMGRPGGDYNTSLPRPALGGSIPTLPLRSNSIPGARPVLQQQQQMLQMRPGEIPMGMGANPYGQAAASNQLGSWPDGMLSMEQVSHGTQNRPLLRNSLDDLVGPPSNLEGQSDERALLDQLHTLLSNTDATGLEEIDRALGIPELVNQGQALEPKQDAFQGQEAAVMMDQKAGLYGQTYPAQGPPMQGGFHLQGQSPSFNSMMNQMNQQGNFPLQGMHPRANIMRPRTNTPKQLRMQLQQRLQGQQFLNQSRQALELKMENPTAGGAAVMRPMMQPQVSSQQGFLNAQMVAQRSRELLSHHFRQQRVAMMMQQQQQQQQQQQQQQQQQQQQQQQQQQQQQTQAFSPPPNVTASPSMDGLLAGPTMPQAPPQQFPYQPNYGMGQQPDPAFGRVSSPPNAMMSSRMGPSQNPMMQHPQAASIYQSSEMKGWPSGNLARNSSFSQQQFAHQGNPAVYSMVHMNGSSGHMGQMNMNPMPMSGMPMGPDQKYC
Sequence of Nuclear receptor coactivator 1 (Homo sapiens) (Q15788 whole entry, looked up, the tested form may be a part): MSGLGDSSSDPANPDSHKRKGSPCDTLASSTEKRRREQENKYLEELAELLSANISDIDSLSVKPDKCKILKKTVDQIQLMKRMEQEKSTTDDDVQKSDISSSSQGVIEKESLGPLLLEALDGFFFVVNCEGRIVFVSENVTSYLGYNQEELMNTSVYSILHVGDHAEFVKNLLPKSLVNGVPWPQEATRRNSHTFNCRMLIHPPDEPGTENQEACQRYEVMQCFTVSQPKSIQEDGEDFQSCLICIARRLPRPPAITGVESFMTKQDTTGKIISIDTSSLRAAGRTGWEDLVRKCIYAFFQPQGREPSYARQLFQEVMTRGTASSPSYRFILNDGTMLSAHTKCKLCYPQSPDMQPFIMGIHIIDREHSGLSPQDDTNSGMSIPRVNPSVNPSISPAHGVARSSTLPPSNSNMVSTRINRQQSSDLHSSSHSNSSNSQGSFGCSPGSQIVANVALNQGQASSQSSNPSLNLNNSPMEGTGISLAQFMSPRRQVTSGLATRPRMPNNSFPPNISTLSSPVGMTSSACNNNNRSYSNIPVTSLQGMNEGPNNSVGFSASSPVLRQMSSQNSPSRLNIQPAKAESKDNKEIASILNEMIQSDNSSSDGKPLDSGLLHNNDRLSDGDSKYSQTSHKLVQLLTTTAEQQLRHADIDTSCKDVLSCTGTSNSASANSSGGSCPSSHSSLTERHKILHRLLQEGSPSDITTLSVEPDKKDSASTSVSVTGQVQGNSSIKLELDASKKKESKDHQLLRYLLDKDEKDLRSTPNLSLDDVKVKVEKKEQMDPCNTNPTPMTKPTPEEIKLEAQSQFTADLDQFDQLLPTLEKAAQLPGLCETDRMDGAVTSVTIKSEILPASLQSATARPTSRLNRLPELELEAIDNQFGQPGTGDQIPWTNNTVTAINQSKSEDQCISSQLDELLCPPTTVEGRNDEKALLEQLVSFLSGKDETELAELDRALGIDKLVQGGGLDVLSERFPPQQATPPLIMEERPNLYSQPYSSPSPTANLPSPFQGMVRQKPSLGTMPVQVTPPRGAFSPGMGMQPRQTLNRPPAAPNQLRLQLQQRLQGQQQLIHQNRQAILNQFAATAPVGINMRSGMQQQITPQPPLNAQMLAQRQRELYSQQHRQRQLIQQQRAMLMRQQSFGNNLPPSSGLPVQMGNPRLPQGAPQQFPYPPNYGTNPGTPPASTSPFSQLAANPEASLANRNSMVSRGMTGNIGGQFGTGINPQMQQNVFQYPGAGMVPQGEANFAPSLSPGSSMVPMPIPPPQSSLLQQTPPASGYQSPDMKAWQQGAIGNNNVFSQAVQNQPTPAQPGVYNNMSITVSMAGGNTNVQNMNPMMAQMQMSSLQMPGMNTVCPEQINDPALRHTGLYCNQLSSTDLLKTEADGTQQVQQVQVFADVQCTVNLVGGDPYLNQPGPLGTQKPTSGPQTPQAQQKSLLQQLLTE
Sequence of Steroidogenic factor 1 (Homo sapiens) (Q13285 whole entry, looked up, the tested form may be a part): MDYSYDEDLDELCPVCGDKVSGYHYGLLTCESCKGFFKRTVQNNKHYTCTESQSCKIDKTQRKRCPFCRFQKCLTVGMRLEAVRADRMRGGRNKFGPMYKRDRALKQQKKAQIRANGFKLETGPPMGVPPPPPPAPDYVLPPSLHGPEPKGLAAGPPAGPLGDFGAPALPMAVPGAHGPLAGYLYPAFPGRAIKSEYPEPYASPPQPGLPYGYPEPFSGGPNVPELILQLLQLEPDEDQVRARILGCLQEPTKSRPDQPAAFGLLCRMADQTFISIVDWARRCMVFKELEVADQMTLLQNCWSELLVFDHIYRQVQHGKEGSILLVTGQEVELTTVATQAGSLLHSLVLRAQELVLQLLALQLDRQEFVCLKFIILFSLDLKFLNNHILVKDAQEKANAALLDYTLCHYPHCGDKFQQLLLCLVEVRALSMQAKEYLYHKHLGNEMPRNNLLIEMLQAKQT
Sequence of Nuclear receptor subfamily 5 group A member 2 (Homo sapiens) (O00482 whole entry, looked up): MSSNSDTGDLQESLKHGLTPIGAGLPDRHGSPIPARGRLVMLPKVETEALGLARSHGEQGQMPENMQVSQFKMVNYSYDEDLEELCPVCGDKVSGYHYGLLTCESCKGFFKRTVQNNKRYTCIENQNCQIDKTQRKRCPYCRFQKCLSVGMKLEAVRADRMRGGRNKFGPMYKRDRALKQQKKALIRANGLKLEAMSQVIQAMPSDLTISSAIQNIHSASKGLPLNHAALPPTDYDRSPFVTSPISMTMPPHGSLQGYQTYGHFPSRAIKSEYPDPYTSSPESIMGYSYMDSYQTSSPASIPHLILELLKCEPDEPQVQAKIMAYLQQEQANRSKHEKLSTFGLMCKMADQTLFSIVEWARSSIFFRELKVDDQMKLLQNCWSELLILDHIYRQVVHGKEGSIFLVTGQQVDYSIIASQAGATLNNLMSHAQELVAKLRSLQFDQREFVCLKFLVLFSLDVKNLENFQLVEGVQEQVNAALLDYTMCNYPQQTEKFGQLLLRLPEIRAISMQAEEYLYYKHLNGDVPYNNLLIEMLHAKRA

CN(Cc1cnc2nc(N)nc(N)c2n1)c1ccc(C(=O)NC(CCC(=O)O)C(=O)O)c2ccccc12 (stereo not drawn)
inhibition [1]: 63.8% (active) | inhibition [2]: 15% | inhibition [3]: 68% (active) | inhibition [4]: 13.2% | inhibition [5]: 77.9% (active) | inhibition [6]: 45.5% (active) | inhibition [7]: 47.6% (active) | inhibition [8]: 12.9%

O=C(N/N=C/c1ccc[nH]1)c1ccc(COc2cccc3cccnc23)cc1
inhibition [1]: 83% (active) | inhibition [2]: 71.8% (active) | inhibition [3]: 0.58% | inhibition [4]: 66.5% (active) | inhibition [5]: 86% (active) | inhibition [6]: 109% (active) | inhibition [7]: 96.3% (active) | inhibition [8]: 88.4% (active)

O=C1NC(=O)C(c2ccc(F)cc2)N1 (stereo not drawn)
inhibition [1]: 3.02% | inhibition [2]: -3.31% | inhibition [3]: -2.47% | inhibition [4]: -5.94% | inhibition [5]: 11% | inhibition [6]: 8.89% | inhibition [7]: 2.89% | inhibition [8]: 4.11%

CCCCCCCC[n+]1cccc2c3ccccc3ccc21
inhibition [1]: 78.5% (active) | inhibition [2]: 81.6% (active) | inhibition [3]: 59.1% (active) | inhibition [4]: 83.7% (active) | inhibition [5]: 77% (active) | inhibition [6]: 107% (active) | inhibition [7]: 92.8% (active) | inhibition [8]: 93.8% (active)

CC1CCc2nc(NC(=O)CSc3nc4ccccc4o3)sc2C1 (stereo not drawn)
inhibition [1]: 14.2% | inhibition [2]: 15.8% | inhibition [3]: -11.1% | inhibition [4]: -33.6% | inhibition [5]: 5.74% | inhibition [6]: -27.5% | inhibition [7]: 7.34% | inhibition [8]: -33.5%

O=C(NCc1ccccc1)c1cccc(NC(=O)c2ccco2)c1
inhibition [1]: 18.4% | inhibition [2]: 50.7% (active) | inhibition [3]: 26.9% | inhibition [4]: 48.9% (active) | inhibition [5]: 35.5% (active) | inhibition [6]: 51.6% (active) | inhibition [7]: 51.1% (active) | inhibition [8]: 68.5% (active)

N=c1c2c(-c3ccccc3)c(-c3ccccc3)n(Cc3ccco3)c2ncn1CCO
inhibition [1]: 23.5% | inhibition [2]: 54.5% (active) | inhibition [3]: 41% | inhibition [4]: 56.2% (active) | inhibition [5]: 54.3% (active) | inhibition [6]: 64.8% (active) | inhibition [7]: 64% (active) | inhibition [8]: 74.8% (active)

CCOc1ccccc1O[C@H](c1ccccc1)[C@H]1CNCCO1
inhibition [1]: 3.48% | inhibition [2]: -0.26% | inhibition [3]: -8.72% | inhibition [4]: 1.35% | inhibition [5]: 12.6% | inhibition [6]: 8.61% | inhibition [7]: 13.7% | inhibition [8]: 11.6%

CC(=NNC(=S)Nc1ccc(C)cc1)c1ccccn1
inhibition [1]: 59% (active) | inhibition [2]: 69.9% (active) | inhibition [3]: 46.8% (active) | inhibition [4]: 66% (active) | inhibition [5]: 66.1% (active) | inhibition [6]: 68.7% (active) | inhibition [7]: 85.4% (active) | inhibition [8]: 52.6% (active)

Cc1nc(N)nc(N)c1/C=C/C(C)(C)c1ccc(Cl)cc1
inhibition [1]: 70% (active) | inhibition [2]: 29.5% (active) | inhibition [3]: 62.2% (active) | inhibition [4]: 28.5% (active) | inhibition [5]: 78.5% (active) | inhibition [6]: 62.7% (active) | inhibition [7]: 56.5% (active) | inhibition [8]: 28.6%

O=C(NCc1ccco1)c1cccc(NC(=O)c2ccccc2)c1
inhibition [1]: 23.4% | inhibition [2]: 52.9% (active) | inhibition [3]: 33.7% | inhibition [4]: 53.1% (active) | inhibition [5]: 58.8% (active) | inhibition [6]: 65.6% (active) | inhibition [7]: 66% (active) | inhibition [8]: 69.5% (active)

Cn1c2c(c(=O)n(C)c1=O)C(C(F)(F)F)(C(F)(F)F)N=C(c1ccc(Cl)cc1)N2
inhibition [1]: 77.8% (active) | inhibition [2]: 85.7% (active) | inhibition [3]: 42.6% | inhibition [4]: 83.9% (active) | inhibition [5]: 80.6% (active) | inhibition [6]: 104% (active) | inhibition [7]: 93.6% (active) | inhibition [8]: 86.7% (active)

CCCCC(=O)NC(c1ccc(Cl)cc1Cl)c1ccc2cccnc2c1O (stereo not drawn)
inhibition [1]: 39.4% | inhibition [2]: 24.5% | inhibition [3]: 27.4% | inhibition [4]: 27.2% (active) | inhibition [5]: 64% (active) | inhibition [6]: 82% (active) | inhibition [7]: 60.9% (active) | inhibition [8]: 71.7% (active)

O=C(Nc1ccc2c(c1)OCCO2)C(c1cc2ccccc2o1)N1CCN(c2ccc(C(F)(F)F)cn2)CC1 (stereo not drawn)
inhibition [1]: 19.5% | inhibition [2]: 6.65% | inhibition [3]: -13.5% | inhibition [4]: -14.1% | inhibition [5]: -29.7% | inhibition [6]: -44.4% | inhibition [7]: -28% | inhibition [8]: -10.8%

CC(C)(C)N(Cc1ccc2c(c1)OCO2)C(=O)/C=C\S(=O)c1ccccc1 (stereo not drawn)
inhibition [1]: 45% (active) | inhibition [2]: 38.2% (active) | inhibition [3]: 17.8% | inhibition [4]: 38.1% (active) | inhibition [5]: 34.7% (active) | inhibition [6]: 56.4% (active) | inhibition [7]: 68.2% (active) | inhibition [8]: 61.6% (active)

COc1cccc(/C=N/Nc2ccc(C(=O)O)cc2)c1O
inhibition [1]: 68% (active) | inhibition [2]: 63.8% (active) | inhibition [3]: 12.8% | inhibition [4]: 64.4% (active) | inhibition [5]: 68.7% (active) | inhibition [6]: 68.3% (active) | inhibition [7]: 73% (active) | inhibition [8]: 68.7% (active)
